Growth inhibition data for 37 compounds are collected here from PubChem BioAssay (NCI).

The nature of assay [1]: NCI Yeast Anticancer Drug Screen. Data for the rad50 strain (AID 155).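 Note: 0% = growth of vehicle-only cultures of the same strain.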 The note with it: S. cerevisiae rad50 strain growth inhibition; at 50.0 µM; hits give high values. Summed up:
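Growth of the mutant yeast was measured after compound exposure and referenced to vehicle-treated cultures.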

The nature of assay [2]: NCI Yeast Anticancer Drug Screen. Data for the mec2-1 strain (AID 157). The conditions noted are these: S. cerevisiae mec2-1 strain, at 50.0 µM, hits give high values. Summed up: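 Strain: mec2-1 (DNA repair/cell cycle alteration). Compound exposure, then growth measured; inhibition expressed relative to vehicle.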
Assay [3] can be described thus: NCI Yeast Anticancer Drug Screen. Data for the sgs1 mgt1 strain (AID 161).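 Note: 0% = growth of cultures given vehicle only.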 The conditions noted are these: S. cerevisiae sgs1 mgt1 strain, at 50.0 µM, hits give high values. The method in brief:
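Mutant yeast exposed to compound; growth scored against vehicle-only wells.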

Assay [4] in a line: NCI Yeast Anticancer Drug Screen. Data for the cln2 rad14 strain (AID 165).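 Note: 0% = growth equal to vehicle treated cultures.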 The conditions noted are these: S. cerevisiae cln2 rad14 strain, at 50.0 µM, hits give high values. The method in brief:
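Compounds are applied to the cln2 rad14 yeast strain, and growth is then compared with that of vehicle-treated cultures to give inhibition.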

A short description of assay [5]: NCI Yeast Anticancer Drug Screen. Data for the bub3 strain (AID 167). The conditions noted are these: S. cerevisiae bub3 mutant strain, at 50.0 µM, hits give high values. Summed up:
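Whole-cell yeast assay. The mutant strain was incubated with compounds, and growth inhibition was determined by comparison with vehicle-treated cells.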

Assay [6] can be described thus: NCI Yeast Anticancer Drug Screen. Data for the mlh1 rad18 strain (AID 175). The note with it: S. cerevisiae mlh1 rad18 strain growth inhibition; at 50.0 µM; hits give high values. The method in brief: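 Read-out is yeast growth inhibition, calculated against vehicle-only controls. The compound was applied to a strain engineered with DNA damage repair alterations.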

Molecules are shown by their SMILES. Several values for one entry are separate records, joined by “and”; a condition that tells them apart may be missing. Equal entries are not always repeated. The panel holds about 79,000 compounds, 15% with a hit somewhere; the sample as a whole holds those more often. A number with no mark means an inactive call. Activity calls are given as the source filed them. Cut-off read from the data, not from the text of the source: active = growth inhibition above about 70%; inactive = the rest.

As for `Clc1cccc2c(N3CC3)cnnc12`, the growth inhibition is 17.6% in assay [1]; -1.3% in assay [2]; -13.3% in assay [3]; 1.4% in assay [4]; -16.6% in assay [5]; -2.55% in assay [6].
Consider `CCN1C(=O)NC(=O)C(CC)(N2CCCCC2)C1=O` (configuration not stated), for which the growth inhibition in assay [1] was 10.7%; in assay [2], 7.95%; in assay [3], 5%; in assay [4], 15%; in assay [5], 2.55%; in assay [6], 25.4%.
Turning to `CNC1(c2ccccc2)CC1`, the growth inhibition in assay [1] was 24.9%; in assay [2], -12.2%; in assay [3], 0.95%; in assay [4], -60.9%; in assay [5], 15.2%; in assay [6] it was -7.05%.
With `O=[N+]([O-])c1cc(-c2ccc([As](=O)(O)O)cc2)ccc1[As](=O)(O)O`, the growth inhibition in assay [1] is 2.5%; in assay [2] it was 4.4%; in assay [3], -40%; in assay [4], 9.5%; in assay [5], -22%; in assay [6] it was -4.15%.
In the case of `CC(C)CCC[C@@H](C)[C@H]1CC[C@H]2[C@@H]3CC=C4C[C@@H](OC(=O)F)CC[C@]4(C)[C@H]3CC[C@]12C`, the growth inhibition was 19.9% in assay [1]; 20.6% in assay [2]; 42.5% in assay [3]; 35.9% in assay [4]; 26.9% in assay [5]; 33.7% in assay [6].
In the case of `CC1(C)CN=C(Nc2ccc(F)c(F)c2)S1`, the growth inhibition in assay [1] is 4.3%; in assay [2] it was 3.8%; in assay [3], 12.1%; in assay [4], 15.3%; in assay [5], -12.8%; in assay [6] it was -19.6%.
Regarding `CCN1C(=O)C(=Cc2ccc(-c3ccccc3)cc2)C(=O)N(CC)C1=S`, the growth inhibition was 32.4% in assay [1]; -5.5% in assay [2]; 23.1% in assay [3]; 16.9% in assay [4]; 15.4% in assay [5]; 20.4% in assay [6].
In the case of `CC(N)C(O)c1ccc(O)cc1` (configuration not stated), the growth inhibition was -14% in assay [1]; -12% in assay [2]; -21.1% in assay [3]; -4.95% in assay [4]; -39.2% in assay [5]; -44% in assay [6].
For the compound `CC1(Cl)CC2C(CC1Sc1nnnn1-c1ccccc1)C2(C)C` (configuration not stated), the growth inhibition is -7.45% in assay [1]; -35.2% in assay [2]; -7.2% in assay [3]; -20.6% in assay [4]; -18.4% in assay [5]; -7.2% in assay [6].
Take `NCCN.NCCN.O=C([O-])CCl.O=C([O-])CCl.[Co+3].[O-][Cl+3]([O-])([O-])[O-]`: the growth inhibition is -23.8% in assay [1]; 3.45% in assay [2]; -43.2% in assay [3]; 8.4% in assay [4]; -18.5% in assay [5]; -9% in assay [6].
Turning to `CCOC(CP(=O)(OCC)OCC)OCC`, the growth inhibition is -13.2% and 8.45% in assay [1]; -26.2% and -14.3% in assay [2]; -16.2% and 4.65% in assay [3]; 16.2% and 15.7% in assay [4]; 3.65% and 6.5% in assay [5]; -25.4% and 14.4% in assay [6].
In the case of `COc1cc2c(cc1OC)C13CCN4CC5=CCOC6CC(=O)N2C1C6C5CC43` (configuration not stated), the growth inhibition was -13% and 7.35% in assay [1]; -43.9% and -36.3% in assay [2]; -20.9% in assay [3]; 4% in assay [4]; -8.6% in assay [5]; -0.6% and -1.65% in assay [6].
Consider `CC(=O)OC1CCC2(C)C3CCC4(C)C(Oc5ccccc5)CCC4C3CC(Br)C2(O)C1` (configuration not stated), for which the growth inhibition in assay [1] was -48%; in assay [2], -29.9%; in assay [3] it was -35.9%; in assay [4], 2.75%; in assay [5] it was -31.6%; in assay [6], -43%.
For `C1CC[N-]CC1.CC(=N\O)/C(C)=N/O.CC(=N\O)/C(C)=N/O.[CH2-]Cl.[Co+2]`, the growth inhibition in assay [1] was 4.6%; in assay [2], 14.8%; in assay [3], 14.4%; in assay [4], -31.6%; in assay [5], 20.1%; in assay [6] it was 27.9%.
For `COc1ccc([C@H]2N[C@@H]2c2ccccn2)cc1`, the growth inhibition in assay [1] was 3.25%; in assay [2], -1.5%; in assay [3], -7.2%; in assay [4], 17.1%; in assay [5], 4.8%; in assay [6], 20.9%.
In the case of `NC(=O)c1cc([N+](=O)[O-])cc([N+](=O)[O-])c1`, the growth inhibition in assay [1] was 1.35%; in assay [2], -16.2%; in assay [3], 9.1%; in assay [4], 0%; in assay [5] it was 3.35%; in assay [6], 14.8%.
Turning to `CC1(C)C(=O)C=CC2(C)C3CCC4(C)C(O)CCC4(C)C3CCC12` (configuration not stated), the growth inhibition was 9.6% in assay [1]; -10.2% in assay [2]; 7.2% in assay [3]; -30.1% in assay [4]; 13.8% in assay [5]; 20.1% in assay [6].
Turning to `O=C1/C(=C\c2cc3ccccc3c3ccccc23)N2CCC1CC2`, the growth inhibition in assay [1] was 11.1%; in assay [2], -10.2%; in assay [3] it was -12%; in assay [4], -7.35%; in assay [5], -3.1%; in assay [6], 1%.
On to `CCCCCCC(=O)O[C@H]1CC[C@H]2[C@@H]3CCC4C/C(=N/NC(=O)c5cccc6c(=O)c7ccccc7[nH]c56)C=C(C)[C@]4(C)[C@H]3CC[C@]12C` (some centres not stated), for which the growth inhibition in assay [1] is 3.1%; in assay [2], -0.85%; in assay [3], 16.6%; in assay [4] it was 24.7%; in assay [5], 8.45%; in assay [6], -55.3%.
`CC(C)C(NC(=O)CCl)C(=O)O` (configuration not stated): the growth inhibition is -9.2% in assay [1]; -0.2% in assay [2]; 5.75% in assay [3]; -11.4% in assay [4]; -2.55% in assay [5]; 0.3% in assay [6].
Take `C/C=C(\CC)C1(CCC)C(=O)NC(=O)NC1=O`: the growth inhibition in assay [1] was 15.1% and 5.2%; in assay [2], 13.1% and 3%; in assay [3] it was 5.25% and 22.8%; in assay [4], 17.4% and -7%; in assay [5], 1.35% and -0.4%; in assay [6], 7.75% and -3.65%.
Consider `CC12CCC(O)CC1CCC1C2CCC2(C)C(c3ccc(=O)oc3)CC3OC312` (configuration not stated), for which the growth inhibition in assay [1] was 35.5%; in assay [2] it was 31.5%; in assay [3] it was 66.5%; in assay [4], 48.5%; in assay [5] it was 48.6%; in assay [6], 60.9%.
For the compound `CN1CN(c2ccccc2)C2(CCN(CCc3csc4ccccc34)CC2)C1=O`, the growth inhibition in assay [1] is 29.9%; in assay [2], 12.2%; in assay [3], 17.8%; in assay [4], 16.9%; in assay [5], 3.5%; in assay [6], 19.4%.
Take `CCC1(c2c(F)c(F)c(N)c(F)c2F)CCC(=O)NC1=O` (configuration not stated): the growth inhibition in assay [1] is -11.9%; in assay [2], -6.25%; in assay [3], -1%; in assay [4] it was 16.4%; in assay [5], -16.4%; in assay [6] it was 1.6%.
For `O=P(O)(O)CCCCP(=O)(O)O.[Zn+2]`, the growth inhibition in assay [1] was -3.05%; in assay [2], -2.45%; in assay [3] it was 1.6%; in assay [4] it was -5.1%; in assay [5] it was 3.75%; in assay [6], 7.05%.
For the compound `CCCC1CC=CCC12C(=O)NC(=O)NC2=O` (configuration not stated), the growth inhibition in assay [1] is -4.7%; in assay [2] it was 1.45%; in assay [3] it was 12.7%; in assay [4], -6.5%; in assay [5], 0.5%; in assay [6] it was 12.9%.
With `COC1OC(CN=[N+]=[N-])C2OC12` (configuration not stated), the growth inhibition in assay [1] was 5.4%; in assay [2], -0.3%; in assay [3], -3.2%; in assay [4], 3.9%; in assay [5], 0.6%; in assay [6] it was 7.95%.
Turning to `CC(C)N1CC(COc2cccc3ccccc23)OP1(=O)N(CCCl)CCCl` (configuration not stated), the growth inhibition in assay [1] was 97% (active); in assay [2] it was 98.7% (active); in assay [3], 52%; in assay [4] it was 98.3% (active); in assay [5], 98.4% (active); in assay [6], 98.4% (active).
In the case of `COc1cccc(C(O)CN(C)C)c1OC` (configuration not stated), the growth inhibition in assay [1] is 7.05%; in assay [2], -6.65%; in assay [3], 11.2%; in assay [4], 30.2%; in assay [5], -9.85%; in assay [6], 9.95%.
For the compound `O=NN(CS(=O)(=O)O)c1ccccc1`, the growth inhibition is -5.9% in assay [1]; -3.05% in assay [2]; -1.6% in assay [3]; -29.2% in assay [4]; 6.4% in assay [5]; 0.4% in assay [6].
Take `NC(=O)CCCc1ccc([As]=O)cc1` (configuration not stated): the growth inhibition in assay [1] is -8.7%; in assay [2] it was -11.9%; in assay [3], -8.85%; in assay [4] it was -27.1%; in assay [5], -0.25%; in assay [6], 9.75%.
Take `O=C(Nc1ccc(O)cc1)c1c(O)[nH]c(=S)[nH]c1=O`: the growth inhibition in assay [1] is -11.7%; in assay [2], -13.1%; in assay [3], 6.25%; in assay [4] it was -56.5%; in assay [5] it was 1.7%; in assay [6] it was 4.65%.
For the compound `ClCCCCCCCCCCCl`, the growth inhibition is 10.9% in assay [1]; -2.55% in assay [2]; -13.2% in assay [3]; -11.8% in assay [4]; -15.2% in assay [5]; -8.8% in assay [6].
Turning to `CC1=C(O)C(=O)[C@@H]2O[C@@H]2C1=O`, the growth inhibition in assay [1] was 42%; in assay [2], 29.6%; in assay [3] it was 43.8%; in assay [4], 14%; in assay [5] it was 31.3%; in assay [6] it was -35.4%.
Consider `C1CN(P(N2CCOCC2)N2CCOCC2)CCO1`, for which the growth inhibition is -17.6% in assay [1]; -70.3% in assay [2]; -9.25% in assay [3]; 18.1% in assay [4]; -10.4% in assay [5]; -28.4% in assay [6].
For the compound `O=C([O-])C[OH+]c1ccc(Cl)cc1Cl.O=C([O-])C[OH+]c1ccc(Cl)cc1Cl.[Ni+2]`, the growth inhibition in assay [1] is 10.3%; in assay [2], 21.6%; in assay [3], 18.9%; in assay [4], 3.1%; in assay [5], 3.85%; in assay [6], 41.5%.
In the case of `O=C(O)CC1NCc2cc3ccccc3nc21` (configuration not stated), the growth inhibition in assay [1] was 6.4%; in assay [2] it was -13.2%; in assay [3], -17.2%; in assay [4], 10%; in assay [5] it was -0.8%; in assay [6], 16.6%.
